Shown are actives, neighbours in structure and some others; about 19% of the full set was active somewhere.
HT1080NT lethal = kills 2HG-producing HT-1080-NT fibrosarcoma cells | HT-1080-NT fibrosarcoma viability, CellTiter-Glo ATP luminescence, 48 h | Potency, µM (highest dose often 46.1 µM), inactives show at the highest dose activity, negative = less viability, actives largely listed as cytotoxic | hit rate 1.6% among 360,000;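 further: NT is the 2HG producing partner of a matched IDH1 knockdown line; 0% = DMSO-treated cells and -100% = media-only wells without cells; nearly all actives have a fitted effect of over 55% in size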
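HT-1080-NT; 750 cells/well; 5% FBS RPMI; 48 h compound, 37 degrees C; CellTiter-Glo luminescence; curve fitting and curve-class assignment.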
KB-V1 MDR tox = kills drug-selected multidrug resistant KB-V1 cells; KB-V1 MDR cells viability, CellTiter-Glo, 72 h; Potency, µM (doses to about 46.1 µM), most hits filed as cytotoxic; hit rate 3.4% among 400,000; AID 1347076; further: nearly all actives have a fitted effect of over 60% in size
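In this primary screen, KB-V1 cells overexpressing P-gp are incubated with library compounds (lowest to highest concentration) for 72 h at 37 degrees C before a luminescent ATP viability read.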
KB-3-1 tox = KB-3-1 parental cell cytotoxicity; KB-3-1 viability, CellTiter-Glo ATP luminescence, 72 h; Potency, µM (series often up to 46.1 µM), most hits filed as cytotoxic; hit rate 1.4% among 400,000; AID 1347075; further: nearly all actives have a fitted effect of over 60% in size
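Parental KB-3-1 viability, qHTS format: 72 h compound exposure, 37 °C; CellTiter-Glo; media-only wells and DMSO plates as controls; concentration-effect fits on corrected data.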
HT1080 IDH1KD tx = toxicity to HT-1080 IDH1 knockdown cells (counter line); hit rate 2% among 360,000; HT-1080 IDH1 knockdown viability, ATP luminescence, 48 h; Potency, µM (titrated, usually from 46.1 µM), inactives show top-dose activity, negative = toxicity, usual class: cytotoxic; AID 686971;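 further: 0% = DMSO wells and -100% = cell-free medium wells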
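In this qHTS, HT-1080 cells depleted of IDH1 are exposed for 48 h at 37 °C to compound titrations. Toxicity is scored from CellTiter-Glo luminescence, with DMSO as full viability and medium alone as none.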
DT40 TDP1 no CPT = qHTS for Inhibitors of human tyrosyl-DNA phosphodiesterase 1 (TDP1): qHTS in cells in absence of CPT | Potency, µM (top dose mostly 46.2 µM), without a hit: at the highest dose activity change, negative = growth inhibition, actives largely listed as inhibitors | hit rate 15% among 420,000 | DT40 Tdp1-/- hTDP1 cells, no CPT, ATP luminescence, 48 h; further: nearly all actives have a fitted effect of over 55% in size
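Growth of hTDP1-complemented DT40 Tdp1-knockout cells is measured by ATP luminescence after at least 48 hr compound exposure at 37 °C, with DMSO substituting for the 20 nM CPT used in the parallel screen.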
TDP1 cell CPT = growth inhibition of DT40 Tdp1-/-;hTDP1 cells with camptothecin (screen for TDP1 inhibitors); chicken DT40 Tdp1-/-;hTDP1 cells + 20 nM CPT, ATP luminescence, 48 h; Potency, µM (doses to about 46.2 µM), for the others: at the top dose activity change, negative = growth inhibition, hits mostly inhibitors; hit rate 12% among 420,000; further: nearly all actives have a fitted effect of over 55% in size
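Cell growth measured by CellTiter-Glo luminescence after a minimum 48 h, 37 C compound exposure with 20 nM CPT in Tdp1-knockout DT40 cells stably expressing hTDP1, seeded 400/well; qHTS titration format.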
* hit, by the source's call; i = inactive; ? = inconclusive; / = not tested or not shown; [ ] = dose if it differs, or a comment. The call rests on the fitted dose curve; in most records, active means well fitted curve in the direction sought with a large enough effect; inconclusive means small, poorly fitted or top-dose-only effect, or another doubt; inactive means no such curve, though single readings can be large; an effect the other way counts as inactive or inconclusive. Unless noted, on the % scale 0 is the no-effect control and ±100 the full control effect; potency means the concentration at half of the fitted maximal effect.

SMILES	HT1080NT lethal	KB-V1 MDR tox	KB-3-1 tox	HT1080 IDH1KD tx	DT40 TDP1 no CPT	TDP1 cell CPT
COc1ccc(CNC(=O)c2cccn2-c2nnc(N3CCCC3)s2)c(OC)c1	/	i	i	/	16µM*	?
COC(=O)c1c(-c2ccc(Cl)cc2)noc1N1CCN(c2cccc(C(F)(F)F)c2)CC1	/	i	i	/	23µM*	15µM*
COC(=O)[C@H]1C[C@H](OC(=O)NCc2ccccc2F)[C@@]2(O)CN(S(=O)(=O)c3ccc(C)cc3)CC2[C@H]1C(=O)OC (stereo partly drawn)	2%	?	i	1%	23µM*	?
CCCCNC(=S)NNC(=O)CCn1nc(C)c(Br)c1C	0.89µM*	i	i	1.1µM*	5.6µM*	6.3µM*
Cc1ccc(NC(=O)CN(C)C(=S)NC2CC2)cc1	13%	i	i	24%	2%	0%
O=C(CCC(=O)N1CCN(c2ccc(F)cc2)CC1)c1ccc(Cl)cc1	10%	i	i	5%	?	?
O=C(O)CCNc1nc(C(F)(F)F)nc2ccccc12	-2%	i	i	-15%	-19%	-5%
O=C(O)/C=C/c1ccc2ccccc2n1	-24%	i	i	-22%	-27%	?
CC(C)Cn1c(SCc2nnc(-c3cccs3)o2)nc(O)cc1=O	-1%	i	i	-30%	2%	0%
COc1ccc(NC(=O)c2cc(=O)c3ccc(C)c(C)c3o2)cc1Cl	/	i	i	/	?	-29%
O=C(Nc1ccc2c(c1)OCCO2)c1cccc(S(=O)(=O)N2CCCCC2)c1	-3%	16µM*	i	-11%	-13%	-28%
Cc1ccc(OCC(=O)Nc2cc(C(=O)O)cc(C(=O)O)c2)cc1C	11%	i	i	5%	?	6.5µM*
CCOC(=O)C1=C(C)N[C@@]2(O)c3ccccc3C(=O)[C@@]12O	9%	i	i	1%	-1%	-7%
COc1ccccc1CNC(=O)Cn1c(=O)oc2ccccc21	/	i	i	/	-19%	-1%
CCN1/C(=N\N)c2cccc3cccc1c23	1%	i	i	3%	21µM*	?
COc1ccc(-c2noc(CCC(=O)N3CCN(c4cccc(C(F)(F)F)c4)CC3)n2)cc1	-28%	?	i	0%[9.24 µM]	23µM*	?
CCNC(=O)CC1SC(=Nc2ccc(Cl)cc2)N(CC)C1=O (stereo not drawn)	1%	?	i	-3%	21µM*	?
CCCCn1c2c(c(=N)c3ccccc31)CCC2	?	i	?	-15%	?	?
CCOC(=O)Cc1nnc(NC(=O)C(CC)Sc2nncn2C)s1 (stereo not drawn)	-8%	?	i	10%	-1%	7%
COCCn1c(=O)c(-c2cc(F)cc(F)c2)nc2cnc(Oc3cccc(Cl)c3)nc21	/	/	/	/	-19%	?
CCCCc1c(Cc2ccccc2)ncn1CCc1ccccc1OC	?	18µM*	21µM*	18µM*	5.2µM*	2.9µM*
O=S(=O)(c1ccccc1)c1nc(-c2ccc(Cl)cc2Cl)oc1N1CCCCCC1	/	i	i	/	18µM*	23µM*
CCCCCCCCN1C(=O)[C@H](CC(=O)NCc2ccc(OC)c(OC)c2)C[C@@]2(C(=O)OC)CCCCC=C12	?	?	i	?	21µM*	?

Compound activity: PubChem BioAssay, National Center for Advancing Translational Sciences (NCATS)
